High-throughput results from PubChem.
A selection: hits, their analogues and other compounds. The true share with any hit is near 11%.
hNpr1 antagonist: human Npr1 receptor antagonism; P16066; HEK293 hNpr1 GloSensor cGMP, ANP-stimulated luminescence; Potency, µM (titrated, usually from 46.3 µM), hits mostly inhibitors; 1.6% of 76,000 active; AID 1347048; calls by dose curve; note: nearly all actives have a fitted effect of over 60% in size
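HEK293 cells stably expressing human Npr1 and cGMP GloSensor pGS-40F, loaded 2 h with 2% GloSensor reagent, given compound 30 min at room temperature. Luminescence read before and 20 min after 0.1 nM hNppA.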
Luciferase inh: blocks purified firefly luciferase enzyme activity | P08659 | 2.5% of 76,000 active | purified P. pyralis luciferase, luminescence, biochemical | Potency, µM (highest dose often 115 µM), most hits filed as inhibitors; note: nearly all actives have a fitted effect of over 65% in size
Target sequence (P08659 whole entry, looked up): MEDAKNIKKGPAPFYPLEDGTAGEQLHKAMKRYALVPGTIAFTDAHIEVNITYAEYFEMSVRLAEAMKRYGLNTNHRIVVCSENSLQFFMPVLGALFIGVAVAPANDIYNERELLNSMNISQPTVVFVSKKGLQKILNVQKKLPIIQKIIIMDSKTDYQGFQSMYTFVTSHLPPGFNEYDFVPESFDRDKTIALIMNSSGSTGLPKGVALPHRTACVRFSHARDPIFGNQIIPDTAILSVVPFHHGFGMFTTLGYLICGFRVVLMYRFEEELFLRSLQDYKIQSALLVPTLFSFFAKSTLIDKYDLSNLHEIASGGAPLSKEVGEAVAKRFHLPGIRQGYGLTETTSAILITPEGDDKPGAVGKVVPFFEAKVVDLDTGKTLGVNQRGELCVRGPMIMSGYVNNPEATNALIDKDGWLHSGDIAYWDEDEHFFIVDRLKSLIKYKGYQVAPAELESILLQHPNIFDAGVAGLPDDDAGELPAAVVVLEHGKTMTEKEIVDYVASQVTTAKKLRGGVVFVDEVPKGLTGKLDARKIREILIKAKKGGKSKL
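Biochemical qHTS: compound (6-point titration) added to 10uM D-luciferin plus 10uM ATP in Tris acetate pH 7.5 buffer with Mg, Tween-20 and BSA, then purified enzyme at 10nM; light output imaged.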
HEK293 tox: kills HEK 293 cells; Potency, µM (titrated, usually from 115 µM), hits mostly inhibitors; 6.6% of 94,000 active; HEK 293 viability, ATP luminescence (CellTiter-Glo), 48-72 h; note: nearly all actives have a fitted effect of over 60% in size
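250 HEK 293 cells/well; compound by pintool; incubated 48 or 72 hr at 37 degree Celsius; CellTiter-Glo added, 10 min RT, luminescence imaged.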
NIH3T3 tox: cytotoxic compounds in NIH 3T3 cells. NIH 3T3 viability, CellTiter-Glo ATP luminescence, 48-72 h. 4.3% of 94,000 active. Potency, µM (top dose mostly 96.7 µM), most hits filed as inhibitors; note: nearly all actives have a fitted effect of over 55% in size
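NIH 3T3 cells at 400 cells/well received 23 nL of compound by pintool and were incubated 48 or 72 h at 37 °C. Viability was read as ATP-coupled CellTiter-Glo luminescence.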
Of the large screens only hits and unclear results are named; the others gave an inactive call; ! = repeats disagree. Unless noted, calls come from the whole dose curve; as a rule, active = well fitted curve in the direction sought with a large enough effect; inconclusive = small, poorly fitted or top-dose-only effect, or another doubt; inactive = no such curve, though single readings can be large; an effect the other way counts as inactive or inconclusive.

O=C(Nc1cccc(F)c1)N1CC(Oc2ccc(-c3nc(-c4ccccc4)no3)cc2)C1	hNpr1 antagonist 7.1µM, Luciferase inh 2.5µM, HEK293 tox inconclusive, NIH3T3 tox inconclusive
Cc1ccc(CNC2CN(C(=O)OC(C)(C)C)C2)cc1	none (no result: hNpr1 antagonist, Luciferase inh)
Cc1ccc(C2Cn3nnc(C(=O)N4CCN(C(=O)c5cccc(N(C)C)c5)CC4)c3CO2)cc1 (stereo unspecified)	hNpr1 antagonist inconclusive, Luciferase inh inconclusive, HEK293 tox 18µM
O=C(CNC(=O)c1cccc(-c2ccsc2)c1)NC1CC1	HEK293 tox inconclusive (no result: hNpr1 antagonist, Luciferase inh)
COc1ccc(CNC(=O)c2cc3n(n2)CC(c2ccc(Cl)cc2)OC3)c(OC)c1 (stereo unspecified)	HEK293 tox inconclusive, NIH3T3 tox inconclusive
Cc1cnc(C2CC2)n1CC1CCCN(C(=O)NCCc2ccccc2)C1 (stereo unspecified)	none (no result: hNpr1 antagonist, Luciferase inh)
CCc1cccc(NC(=O)Cn2c(-c3cccc(Cl)c3)nc(C)c(CCO)c2=O)c1	HEK293 tox 40µM, NIH3T3 tox inconclusive
COCCCNC(=O)C1CCCN1c1nccc(Nc2ccccc2F)n1 (stereo unspecified)	none (no result: hNpr1 antagonist, Luciferase inh)
COc1ccc(-c2noc(-c3ncn4c3COC(c3ccc(F)cc3)C4)n2)c(OC)c1 (stereo unspecified)	HEK293 tox 35µM, NIH3T3 tox 32µM
CC1CCN(C(=O)C[C@@H]2c3nc(NC(=O)c4ccc(F)cc4)sc3C[C@@H]3[C@](C)(CO)[C@H](O)CC[C@]32C)CC1	HEK293 tox inconclusive, NIH3T3 tox 79µM
Cc1nn(-c2ccc(C(C)(C)C)cc2)c(C)c1[C@@H]1C=C[C@@H](NC(=O)Nc2ccccc2)C1	HEK293 tox inconclusive, NIH3T3 tox inconclusive
Fc1ccc(-c2cnc([C@@H]3COCCN3Cc3ccccc3F)[nH]2)c(F)c1	HEK293 tox 100µM, NIH3T3 tox inconclusive
Cn1ccnc1-c1ccc(N2CCCC(CO)(Cc3cccc(Cl)c3)C2)nn1 (stereo unspecified)	hNpr1 antagonist inconclusive, HEK293 tox inconclusive, NIH3T3 tox inconclusive
O=C(NCc1cccc(C(F)(F)F)c1)C1CCCN(Cc2cccc(-c3ccsc3)c2)C1 (stereo unspecified)	HEK293 tox 32µM, NIH3T3 tox 13µM (no result: hNpr1 antagonist, Luciferase inh)
c1ccc(-c2ccnc(NCCOc3cccc4cccnc34)n2)nc1	HEK293 tox inconclusive, NIH3T3 tox inconclusive
CC(=O)N1CCCN(Cc2nnc(C(=O)N3CCC[C@@H]3c3cccc(F)c3)n2-c2cccnc2)CC1	HEK293 tox 35µM, NIH3T3 tox 22µM
COc1ccccc1-c1[nH]nc2ncc(-c3cccnc3OC)nc12	HEK293 tox 10µM, NIH3T3 tox 10µM
Cc1ccc(-c2cccc(CN3CCCC(NC(=O)C4CC4)C3)c2)cc1Cl (stereo unspecified)	HEK293 tox 35µM, NIH3T3 tox inconclusive (no result: hNpr1 antagonist, Luciferase inh)
Cc1ccc(-c2noc([C@@H]3Cc4nc[nH]c4CN3CC3CCCCC3)n2)cc1	Luciferase inh inconclusive, HEK293 tox 63µM, NIH3T3 tox 71µM
CCCn1ncc(CN(C)CC2CCN(CCc3ccc(Cl)cc3)CC2)c1C	HEK293 tox 22µM, NIH3T3 tox 35µM
OC[C@@H]1CNC[C@H]1C1CCN(Cc2cccc(C(F)(F)F)c2)CC1	HEK293 tox 79µM, NIH3T3 tox inconclusive
CCc1ccc(C2CC(C(=O)NC(C)c3ccccc3)CN(C(=O)c3ccoc3)C2)cc1 (stereo unspecified)	HEK293 tox inconclusive, NIH3T3 tox 32µM
O=C(Nc1cccc(-c2ccc(N3CCOCC3)nn2)c1)Nc1cc(Cl)ccc1Cl	Luciferase inh 1µM
COCCNC(=O)[C@@H]1Cc2cn(Cc3nccn3C)c3cccc(c23)[C@H](CC(C)C)N1	HEK293 tox 40µM
CC(C)(C)CN1CCOC[C@H]1c1ncc(-c2ccc(F)cc2F)[nH]1	HEK293 tox inconclusive, NIH3T3 tox inconclusive
O=C(NC1CCCCC1)c1nc2sccn2c1-c1cccnc1	none (no result: hNpr1 antagonist, Luciferase inh)
COc1ccc([C@H]2C[C@@H](O)[C@@H](O)[C@@H]2NCc2cccc(C(F)(F)F)c2)cc1	HEK293 tox inconclusive, NIH3T3 tox inconclusive
COCCN(Cc1ccsc1)Cc1cn[nH]c1-c1ccc(F)cc1	HEK293 tox 89µM
CCC1CN(Cc2cn(-c3ccccc3C)nc2-c2ccc(OC)c(F)c2)CCO1 (stereo unspecified)	HEK293 tox inconclusive, NIH3T3 tox inconclusive
COc1ccc(C(=O)N[C@H]2CC[C@]3(C)CC[C@@H]4[C@H](OC(=O)[C@H]4C)[C@H]3[C@@H]2C)cc1	none
COc1ccc(Cc2nc3nccc(-c4ccc(OC)cc4F)n3n2)cc1	HEK293 tox inconclusive
CCOC(=O)C1(Cc2ccccc2C(F)(F)F)CCN(C(C)Cc2cccc(C)n2)CC1 (stereo unspecified)	hNpr1 antagonist inconclusive, HEK293 tox 13µM, NIH3T3 tox 28µM
COc1ccc(C(=O)N[C@@H]2C=C[C@@H](c3c(C)nn(Cc4ccccc4)c3C)C2)cc1	Luciferase inh inconclusive, HEK293 tox inconclusive, NIH3T3 tox inconclusive
COCCCNc1ncccc1-c1cc(-c2ccccc2)nc2c(C)noc12	HEK293 tox 112µM, NIH3T3 tox inconclusive
CC(C)(Oc1nn(Cc2cccc(Cl)c2)c2ccccc12)C(=O)NCCCn1ccnc1	hNpr1 antagonist inconclusive, HEK293 tox 50µM, NIH3T3 tox 32µM
CN1C[C@@H](NC(=O)c2ccc3c(c2)OCO3)C[C@H]1c1nc(-c2ccc3ccccc3c2)no1	HEK293 tox 79µM, NIH3T3 tox inconclusive
Cc1ncsc1C(=O)N1CCC2(CC1)OC(=O)N(Cc1cccnc1)C2(C)c1ccccc1 (stereo unspecified)	NIH3T3 tox 22µM
Cc1nc(-c2ccccc2)n(CC(=O)Nc2ccccc2)c(=O)c1CCO	HEK293 tox inconclusive, NIH3T3 tox inconclusive
CCc1ccc(NC(=O)c2ccc(CN3C(=O)NC4(CCOCC4)C3=O)cc2)cc1	hNpr1 antagonist inconclusive, Luciferase inh 13µM, HEK293 tox inconclusive, NIH3T3 tox inconclusive
O=C(NCCN1CCOCC1)c1nc2sccn2c1-c1ccccc1	none (no result: hNpr1 antagonist, Luciferase inh)
CN1CCN(Cc2nc(C3(O)CCN(Cc4ccccc4F)CC3)cs2)CC1	HEK293 tox inconclusive, NIH3T3 tox inconclusive
Cc1noc(C)c1-c1cc2cc(CO)oc2c(NC2CCOCC2)n1	HEK293 tox inconclusive, NIH3T3 tox 25.1µM
Cc1ccc(C2Cn3nnc(C(=O)N4CCC(C(=O)NC5CCCCCC5)CC4)c3CO2)cc1 (stereo unspecified)	Luciferase inh inconclusive, HEK293 tox inconclusive
O=C1CCN(C(=O)[C@H](Cc2ccccc2)NC(=O)c2cccs2)CCCOCCN1	none
Fc1ccc(-c2noc([C@@H]3Cc4nc[nH]c4CN3Cc3cccs3)n2)cc1Cl	Luciferase inh 56µM, HEK293 tox inconclusive, NIH3T3 tox 50µM
CC(C)(C)CC(=O)Nc1nc2c(s1)C[C@@H]1[C@](C)(CO)[C@H](O)CC[C@@]1(C)[C@@H]2CC(=O)Nc1cccc(O)c1	HEK293 tox inconclusive, NIH3T3 tox inconclusive
Cc1noc2c(-c3cccnc3NCCCn3ccnc3)cc(-c3ccccc3)nc12	HEK293 tox 71µM, NIH3T3 tox inconclusive
O=C(NCC(F)(F)F)C1CCN(Cc2ccccc2-c2cccnc2)CC1	none (no result: hNpr1 antagonist, Luciferase inh)
Cc1ccc(CNC(=O)C2CCN(C(=O)c3ncn4c3COC(c3ccc(Cl)cc3)C4)CC2)cc1 (stereo unspecified)	Luciferase inh inconclusive
Cc1ccccc1CN1CCc2ncc(C(=O)Nc3ccccc3)n2CC1	Luciferase inh inconclusive, HEK293 tox inconclusive, NIH3T3 tox inconclusive
